# Measurements: article PMC11062922 (Nature Chemical Biology, 2023)
# Like-named read-outs stand apart in the source and are kept apart here.
# Legend:
# Set-up in all cases: species or system human, MV4-11 + K-562 + COLO205 + SK-N-BE2 + OVCAR-8
# MERTK = conditions: read-out: apparent Kd, n = 1
# IRAK1 = conditions: read-out: apparent Kd, n = 1
# MAPK11 = conditions: read-out: apparent Kd, compound concentrations: 100 nM and 1000 nM (sheet 'Samples'), n = 1
# SYK = conditions: read-out: apparent Kd, n = 1
# PAK4 = conditions: compound concentrations:0.3nM, 1nM, 3nM, 10nM, 30nM, 100nM, 300nM, by the legend:Standard error of the EC50 estimation as provided by the drc package.; for Kd: read-out: apparent Kd
# MAP2K5 = conditions: read-out: apparent Kd; compound concentrations: 100 nM and 1000 nM (sheet 'Samples'), CATDS: 8.5242635319968205E-3; n = 1
# PKN3 = conditions: compound concentrations:0.3nM, 1nM, 3nM, 10nM, 30nM, 100nM, 300nM, 1000nM,R2:0.90981556238152395,slope:1.4029304179145099,EC50 Standard Error, by the legend:Standard error of the EC50 estimation as provided by the drc package.
# EPHB6 = conditions: read-out: apparent Kd, n = 1
# PIM1 = conditions: read-out: apparent Kd; compound concentrations:100 nM and 1000 nM (sheet 'Samples'); n = 1
# PRKDC = conditions: read-out: apparent Kd, n = 1
# COX5A = conditions: read-out: apparent Kd; compound concentrations: 100 nM and 1000 nM (sheet 'Samples'), CATDS: 8.0504484678198804E-2; n = 1
# NQO1 = conditions: read-out: apparent Kd; compound concentrations:100 nM and 1000 nM (sheet 'Samples'); n = 1
# AKT1 = conditions: read-out: apparent Kd; compound concentrations:100 nM and 1000 nM (sheet 'Samples'); n = 1
# DCTPP1 = conditions: read-out: apparent Kd; compound concentrations: 100 nM and 1000 nM (sheet 'Samples'), CATDS: 5.0969349281877803E-2; n = 1
# [1] = compound concentrations:100 nM and 1000 nM (sheet 'Samples')
# [2] = 1000nM,R2:0.98802455290270397,slope:1.1906156337481999,EC50 Standard Error
# [3] = 1000nM,R2:0.97831665287894598,slope:1.2194506521172099,EC50 Standard Error
# 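Wherever EC50 is given: competition pulldown with Kinobeads ε in cell lysates, inhibitor preincubated 45 min at 4 °C, bound kinases quantified by LC–MS/MS against DMSO control.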
# 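Wherever Kd is given: competition pulldown with Kinobeads ε in cell lysates, inhibitor preincubated 45 min at 4 °C, bound kinases quantified by LC–MS/MS against DMSO control.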
compound,measurement,setting,value
CCOC(=O)N1CCC(n2cnc(-c3ccc(F)cc3)c2-c2ccnc(N)n2)CC1 [SB-219952],potency estimated from few doses,"MERTK; compound concentrations: 100 nM and 1000 nM (sheet 'Samples'), CATDS: 8.4469178777721397E-3",1410 nM
CNC(=O)c1ccccc1Nc1nc(Nc2ccc(N3CCOCC3)cc2)ncc1Cl.Cl [GSK1576028A],potency estimated from few doses,IRAK1; [1],1020 nM
Fc1ccc(-c2c(-c3ccncc3)[nH]c3cccnc23)cc1 [RO1153853-000],potency estimated from few doses,MAPK11; CATDS: 6.1294477906433602E-2,838 nM
NCCNS(=O)(=O)c1ccc(-c2ccnc3[nH]ccc23)cc1 [GSK977617A],potency estimated from few doses,MERTK; [1],1440 nM
Cc1cccc(Nc2nc(N[C@H]3CCCC[C@H]3N)ncc2C(N)=O)c1.Cl [GSK986310C],potency estimated from few doses,SYK; [1],79.7 nM
same,EC50,PAK4; [2],135 nM
same,Kd,PAK4; [2],65.9 nM
COc1ccc(Nc2ncc(C#N)c(Nc3ccccc3C(N)=O)n2)cc1N1CCN(C)CC1.Cl [GSK1558669A],potency estimated from few doses,"IRAK1; compound concentrations: 100 nM and 1000 nM (sheet 'Samples'), CATDS: 7.7027436488320998E-3",467 nM
same,potency estimated from few doses,MAP2K5,318 nM
same,potency estimated from few doses,"SYK; compound concentrations: 100 nM and 1000 nM (sheet 'Samples'), CATDS: 6.16985372159695E-3",1440 nM
CCn1c(-c2nonc2N)nc2c(C#CC(C)(C)O)nc(OCCNC)cc21.Cl [GSK949675A],EC50,PAK4; [3],316 nM
same,Kd,PAK4; [3],218 nM
same,EC50,PKN3,89.8 nM
same,Kd,PKN3; read-out: apparent Kd,89.8 nM
O=C1NC(=O)C(N2CCc3ccccc32)=C1c1ccccc1Cl [SB-373598],potency estimated from few doses,EPHB6; [1],615 nM
same,potency estimated from few doses,MERTK; [1],1850 nM
same,potency estimated from few doses,PIM1,923 nM
same,potency estimated from few doses,PRKDC; [1],1200 nM
Clc1cc(Cl)cc(Nc2ccnc(Nc3cc(Cl)cc(Cl)c3)n2)c1 [GSK175726A],potency estimated from few doses,"EPHB6; compound concentrations: 100 nM and 1000 nM (sheet 'Samples'), CATDS: 8.5475708332426303E-3",1630 nM
same,potency estimated from few doses,"PRKDC; compound concentrations: 100 nM and 1000 nM (sheet 'Samples'), CATDS: 1.07981791880609E-2",607 nM
Cc1cc(-c2ccnc(Nc3cccc(C#N)c3)n2)cc(C)c1O [GSK1440913A],potency estimated from few doses,COX5A,1300 nM
CN(C)CC(O)COc1ccc(Nc2nccc(-c3cnn4nc(N5CCOCC5)ccc34)n2)cc1 (centres unmarked) [GW767488X],potency estimated from few doses,IRAK1; [1],80 nM
CNCc1ccc(-c2cc(-c3nc(-c4ccc(S(=O)(=O)C(C)C)cc4)cnc3N)on2)cc1 [VE-822],potency estimated from few doses,NQO1,1090 nM
CCn1c(-c2nonc2N)nc2c(C#CC(C)(C)O)nc(O[C@@H](CN)c3ccccc3)cc21.O=C(O)C(F)(F)F [GSK1007102B],potency estimated from few doses,AKT1,1120 nM
Cc1ccccc1-n1ncc(C(=O)c2ccccc2)c1N [RO1151248-000],potency estimated from few doses,MAPK11; CATDS: 3.0870042087065699E-2,552 nM
O=C1N=C(NCc2cccs2)O/C1=C\c1ccc2ncccc2c1 [RO4624208-000],potency estimated from few doses,DCTPP1,1270 nM
